From ChEMBL document CHEMBL3988442, “University of Dundee, Small-Polar-MMV Screening Library” (2021)
In all, about 85,000 compounds went through this assay and about 440 (0.52%) showed an effect of 50% or more. The sample as a whole holds a higher share of strong results than the screen did.

Assay: In vitro enzyme assay to detect hydrolysis of chlorophenol red-beta-D-[…] directly proportional to the number of Toxoplasma stably expressing beta-galactosidase
Format: functional, organism-based, Toxoplasma gondii
Parameters: scale not given: in the data most compounds retested in dose-response had high values

Compound | Percent Effect (50 µM) | Percent Effect (10 µM)
COc1ccc(CN(C)C(=O)CCNC(C)=O)cc1F | -5.409% | –
O=C(CN1CCN(C(=O)c2sccc2C2CC2)CC1)NC1CC1 | – | 2.485%
O=C1CCCN1CCCNCc1cccs1 | 4.585% | –
CC(=O)c1cccc(OCC(=O)NC2CCCC2)c1 | -4.665% | –
COC(=O)c1ccc2c(-c3ccnc(NCCO)n3)c[nH]c2c1 | – | 29.45%
O=C([C@@H]1CCO[C@@H]2CCN(CC3CC3)C[C@H]21)N1CCCCO1 | – | 96.45%
O=C(c1ccco1)N1CCC(N2CCCC2)CC1 | -19.12% | –
Cc1[nH]c2ccccc2c1-c1ccnc(N[C@H](CO)CC(C)C)n1 | – | 53.1%
CCC=C(C)C(=O)NCC(C)N1CCN(CC)CC1 (stereo not drawn) | 11.7% | –
CCn1nc(C)c2nnn(CC(=O)Nc3ccc(C)cc3)c(=O)c21 | – | 5.455%
Cc1ccc(-c2cc(C(F)(F)F)nc(N3CCOCC3)n2)s1 | – | -3.229%
NCc1cc2c([nH]c1=O)CCC2 | 5.937% | –
COc1ccc2[nH]cc(-c3ccnc(NC4CCCC4)n3)c2c1 | – | 56.3%
O=c1[nH]cccc1-c1nccc(C2(c3ccccc3Cl)CCNCC2)n1 | – | 22.57%
O=C1CC(C(=O)N2CCOC3(CCCC3)C2)CCN1 (stereo not drawn) | -8.974% | –
CC(C)Nc1oc(-c2ccc(S(=O)(=O)N(C)C)o2)nc1C#N | – | -12.9%
Clc1ccccc1C1(c2ccnc(C3CCCC3)n2)CCNCC1 | – | 92.51%
CC(NS(C)(=O)=O)C(=O)NCCCc1ccncc1 (stereo not drawn) | 0.4518% | –
CSCCCNC(=O)Nc1ncnn1C | -6.612% | –
NC(=O)CN1CCn2cccc2C1c1ccccc1 (stereo not drawn) | -16.03% | –
Cn1cc(C(=O)NCCc2noc(C3CC3)n2)cn1 | -7.141% | –
Cc1ccc(C(=O)N2CCN(C(C)C(N)=O)CC2)s1 (stereo not drawn) | 98.87% | –
Clc1ccccc1C1(c2ccnc(C3CC3)n2)CCNCC1 | – | 61.01%

Compound | Percent Effect (50 µM) | Percent Effect (10 µM)
OCCNc1nc2ccccc2s1 | 92.76% | –
CC(C)CCN1CCN(C(=O)c2nccnc2N)CC1 | 0.2706% | –
Cc1cc(C(=O)O)cc(S(=O)(=O)Nc2ccc3c(c2)OCCO3)c1C | – | -2.504%
CN(C)C(=O)Nc1cc(F)cc(F)c1 | 57.68% | –
CNC(=O)NC(=O)CSc1ccccc1F | -1.003% | –
COCC1(C(=O)N2C[C@@H](N)C[C@H]2C(=O)NC(C)C)CC1 | -6.582% | –
CCN1CC2(CC1=O)CN(Cc1ccco1)CCN(C(=O)C(C)C)C2.O=C(O)C(F)(F)F (stereo not drawn) | – | -13.42%
CCCc1nnc(NCc2cccnc2)o1 | -5.41% | –
Cc1nc(N2CCN(C(=O)C3CCCC3)CC2)c2c(n1)c(C)nn2C | – | -37.24%
Cn1cc(CN2C[C@@H]3COC[C@H](C(=O)Nc4cccnc4)[C@@H]3C2)cn1.O=C(O)C(F)(F)F.O=C(O)C(F)(F)F | – | 79.48%
OCC1(O)CCN(Cc2cc3ccccc3s2)C1 (stereo not drawn) | 15.65% | –
NCc1nc(-c2ccccn2)no1 | -15.18% | –
CNCC(=O)Nc1ccccc1OC | 7.8% | –
CCCNS(=O)(=O)c1cc2c3c(c1)c(C)cc(=O)n3CCC2 | – | -12.19%
O=C(O)C(F)(F)F.O=C([C@@H]1CCO[C@@H]2CCN(CC3CCOCC3)C[C@H]21)N1CCCO1 | – | -19.56%
NCc1ccc(N2CCS(=O)(=O)CC2)cc1 | 2.889% | –
Cl.NC(CC1CCCC1)c1ccccc1 (stereo not drawn) | – | -47.66%
Cc1cc(CN)nc(N(C)C)n1 | 87.02% | –
CC(C)(C)OC(=O)NCCC(=O)NCC(O)c1cccc(F)c1 (stereo not drawn) | – | -9.599%
NCC1(NS(=O)(=O)c2cccc3nonc23)CCCC1 | -3.738% | –
N#Cc1ccc(C(=O)NCCCc2csc(N)n2)cn1 | 3.81% | –
O=C(NC1(CCO)CCC1)c1c(O)cc(F)cc1F | -3.362% | –
CN1CCc2nc(NC(=O)c3cncc(Br)c3)sc2C1 | -4.285% | –

Compound | Percent Effect (50 µM) | Percent Effect (10 µM)
Cc1nnc(NCc2cccc(OCC3CCCO3)c2)c(C#N)c1C (stereo not drawn) | – | 91.1%
N#CC[C@@H](N)c1ccccc1 | -6.546% | –
Cc1ocnc1CNC(=O)c1ccc(Br)cn1 | 1.589% | –
CN(C)Cc1cccc(C(=O)N[C@@H]2CCOC[C@H]2O)c1 | -6.19% | –
CN(Cc1cc(C#N)cs1)Cc1nccn1C | -7.444% | –
CN1CCC(CNC(=O)CCc2cccs2)C1 (stereo not drawn) | -16.97% | –
CCN(CC)C(=O)c1ccccc1N(C)S(C)(=O)=O | -4.295% | –
COc1ccc(CC(=O)NCC2CCCNC2)cc1F (stereo not drawn) | 55.41% | –
O=C(COc1ccc2c(c1)CCC2)NCc1ccco1 | – | 52.59%
CCC(=O)N1CCN(c2ncnc3cc4c(cc23)OCCO4)CC1 | – | 75.76%
OC1(CNCCc2csc(-c3ccncc3)n2)CCCNC1 (stereo not drawn) | – | -15.25%
COc1ccc(C(C)N(C)Cc2c(C(C)(C)C)[nH]c3ncccc23)cc1 (stereo not drawn) | – | -0.9197%
Cc1cnc(CN2CC3(CCOC3)CCC2=O)cn1 (stereo not drawn) | -2.648% | –
Cc1ccsc1CN(C)C(=O)C(CN)c1ccccc1 (stereo not drawn) | -6.582% | –
N[C@@H]1CCO[C@H]1c1ccnn1-c1ccccc1 | -18.85% | –
COc1cc(-c2cnnc(NCCCOC(C)C)n2)cc(OC)c1OC | – | 4.137%
COc1cccc(-c2noc(C3CCN(Cc4ccccc4C)C3)n2)c1.Cl (stereo not drawn) | – | 42.09%
Cc1nn(C)c2c(=O)n(C(C)C)c(NCC3CCCO3)nc12 (stereo not drawn) | – | 6.206%
CNC(=O)CCSc1ccc2c(c1)OCCO2 | 0.7135% | –
O=C(NCc1ccc2c(c1)OCO2)Nc1nccs1 | -9.702% | –
CCN(CCN(C)C)C(=O)c1cn(CCN)nn1 | 2.797% | –
CCN1C[C@H](NC(=O)c2snnc2C(C)C)[C@@H](OC)C1 | 82.91% | –
Cc1cc(F)cc(NC(=O)NC[C@@H]2CCCN2)c1 | 21.68% | –

Compound | Percent Effect (50 µM) | Percent Effect (10 µM)
Cc1cccc(OCc2ccc(C(=O)N3N=CCC3(O)C(F)(F)F)o2)c1 (stereo not drawn) | – | 93.63%
O=C(NCc1nc(C2CC2)no1)Nc1nncs1 | 96.18% | –
CC(C)Cn1cc(NC(=O)N2CCCC2)cn1 | – | -15.58%
CC(=O)Nc1cccc([C@H]2C[C@@H](NC(C)=O)CCO2)c1 | – | -4.369%
COc1cc(NC(=O)CCN2CC(O)C2)cc(OC)c1 | -10.62% | –
CCc1ncc(C(=O)N2CCOCC2CC(=O)c2ccccc2)s1 (stereo not drawn) | – | 3.663%
CC(C)(O)CCN1CCC(NC(=O)C2CCC2)CC1 | 0.697% | –
CC1(c2ccccc2)CCCN(Cc2cncn2C2CC2)C1 (stereo not drawn) | – | 20.67%
CC(=O)NCCCS(=O)(=O)c1ncccc1Cl | 60.86% | –
CCn1nc(CC(C)C)cc1C(=O)N1CCC(N)C1 (stereo not drawn) | -11.21% | –
Nc1c[nH]nc1-c1ccccn1 | 64.31% | –
O=C1NC(c2cc[nH]n2)Nc2ncccc21 (stereo not drawn) | -9.997% | –
CC(=O)c1cccc(OCC(=O)Nc2cc(C)on2)c1 | 98.67% | –
CC(C)N(CC(N)=O)CC(=O)NCCc1cccs1 | 12.36% | –
COCC(O)CN(C)CCn1cc(Br)cn1 (stereo not drawn) | 16.66% | –
O=C(c1cc(Cl)ccc1O)N1CCOCC1 | 6.297% | –
O=C1CN(CC(=O)Nc2c(Cl)cccc2Cl)CCN1 | 55.2% | –
CCc1nc(CN2CCCC2C(=O)N(C)C)cs1 (stereo not drawn) | 6.641% | –
CCNC(=O)CNc1nccc(OC)n1 | 5.07% | –
O=C(c1cc(C2CC2)n[nH]1)N1CCCC(O)(CO)CC1 (stereo not drawn) | 4.237% | –
COCCN(Cc1cccs1)C(=O)CC1CCNC1 (stereo not drawn) | 11.69% | –
CCS(=O)(=O)N1CCOCC2(CCN(c3ccccn3)C2)C1.O=C(O)C(F)(F)F (stereo not drawn) | – | -1.246%
NC(=O)C1(CNCc2cccc(F)c2)CCOCC1 | -0.9049% | –

Compound | Percent Effect (50 µM) | Percent Effect (10 µM)
COc1ccc(CS(=O)(=O)CC(=O)NCC2CC2)cc1F | – | 4.977%
O=C(NCC1CCCO1)c1nc2c(s1)CCCN2Cc1ccccc1 (stereo not drawn) | – | -17.89%
COc1ccc(NC(=O)c2ccc(Br)cn2)cc1CO | -27.31% | –
C[C@H](N)c1ccc(Cl)s1 | 6.702% | –
CC(=O)Nc1nc2c(s1)CCCC2 | -6.719% | –
O=C(N1CCOCC1)[C@@]12CCO[C@@H]1CCN(C1CCC1)C2.O=C(O)C(F)(F)F | – | 41.32%
Cc1nn(-c2ccc(F)cc2)cc1CN | -3.262% | –
CC(=O)N1CCC(c2n[nH]cc2-c2ccnc(N)c2)C1 (stereo not drawn) | – | 20.34%
CCc1nc(NCc2ccccn2)c2c(n1)c(C)nn2C | – | 20.03%
COc1cccc(CNCC2CN(C)CCO2)c1 (stereo not drawn) | – | -20.59%
O=C(O)C(F)(F)F.O=C([C@@H]1CCO[C@@H]2CCN(Cc3cccs3)C[C@H]21)N1CCCCO1 | – | -10.74%
CN1CCCN(C(=O)c2ccc(C#N)cc2)CC1 | -7.834% | –
CSCC(CCO)NC(=O)Nc1cccc(F)c1 (stereo not drawn) | -3.551% | –
Cc1cccc(C(=O)Nc2cccc(O)c2)n1 | 0.8696% | –
Cc1nn(C)cc1-c1cc(C(F)(F)F)nc(NC2CCCCC2)n1 | – | 1.393%
Cc1cncc(C(N)=O)c1 | 97.16% | –
CCn1ccnc1C(C)N (stereo not drawn) | 1.366% | –
CN(CCCC1CCCO1)C(=O)c1cccc(N)n1 (stereo not drawn) | 1.142% | –
CCOc1c(OC)cc(CN)cc1OC | -2.331% | –
c1ccc(-c2ncn(CCCN3CCOCC3)c2-c2ccncc2)cc1 | – | 36.16%
COCCCC1CCNCC1 | 4.614% | –
